Measured values from PubChem BioAssay AID1376 (SRMLSC, 2008).
Out of some 220,000 compounds screened, about 530 (0.24%) were called active. This excerpt belongs to a sample that is enriched for actives. Results with a measured potency or affinity are listed apart. A number with no mark means an inactive call. Rule as the data show it: active = inhibition above about 13%; inconclusive = no clear call, values can overlap the other calls; inactive = below that.

target: Bifunctional protein GlmU (Mycobacterium tuberculosis (strain ATCC 25618 / H37Rv)) (UniProt P9WMN3); test: inhibition of mycobacterial GlmU enzyme – biochemical, glucosamine-1-phosphate acetyltransferase (AID 1376);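 also: 0% = complete reaction with vehicle and 100% = reaction without substrate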; conditions: M. tuberculosis GlmU acetyltransferase enzyme assay; active compounds read high;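 tested at 30 µM in the primary screen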
Sequence (P9WMN3 whole entry, looked up): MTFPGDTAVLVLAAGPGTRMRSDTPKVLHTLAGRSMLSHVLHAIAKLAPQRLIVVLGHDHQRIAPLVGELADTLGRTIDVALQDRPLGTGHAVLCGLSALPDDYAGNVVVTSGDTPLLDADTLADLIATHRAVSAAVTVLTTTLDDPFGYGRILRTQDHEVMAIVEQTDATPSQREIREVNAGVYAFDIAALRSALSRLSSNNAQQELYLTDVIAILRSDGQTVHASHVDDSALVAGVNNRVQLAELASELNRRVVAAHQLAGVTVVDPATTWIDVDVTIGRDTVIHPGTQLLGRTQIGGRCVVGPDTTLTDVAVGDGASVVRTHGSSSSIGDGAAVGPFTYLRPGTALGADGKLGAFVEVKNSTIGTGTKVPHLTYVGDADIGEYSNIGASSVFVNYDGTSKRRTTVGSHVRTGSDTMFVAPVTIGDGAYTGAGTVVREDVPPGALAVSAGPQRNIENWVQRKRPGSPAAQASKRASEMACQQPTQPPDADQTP

**Q.** For `O=C(NCC(=O)N(c1ccccc1)C(C(=O)NC1CCCCC1)c1cccnc1)c1cccs1` (configuration not stated), which inhibition is on record?
**A.** Its inhibition is -3.93%.

**Q.** How did the inhibition turn out when `COc1cccc(/C=N/N2C(=O)CSC2=S)c1O` was run?
**A.** The inhibition was 5.18%.

**Q.** For `COC(=O)/C=C/c1ccc(-n2cncn2)cc1`, which inhibition is on record?
**A.** Its inhibition is 0.5%.

**Q.** Which inhibition does the source give for `Cc1cc(N2CCN(C(=O)c3ccco3)CC2)n2nc(C)c(-c3ccccc3)c2n1` here?
**A.** Its inhibition is 3.95%.

**Q.** How did the inhibition turn out when `S=c1[nH]nc(-c2cccnc2)n1/N=C/C=C/c1ccco1` was run?
**A.** The inhibition was 7.53%.

**Q.** How did the inhibition turn out when `CC(=O)Nc1cccc(OCc2ccc(S(=O)(=O)Cc3ccccc3)cc2)c1` was run?
**A.** Its inhibition is -12.3%.

**Q.** `N/C(=N\O)c1ccc(NC(=O)c2cccs2)cc1` was tested. Which inhibition did it give?
**A.** Its inhibition is 4.24%.

**Q.** How did the inhibition turn out when `COc1ccc(C(=O)Cc2ccc(F)cc2)c(OC)c1` was run?
**A.** The inhibition was 8.08%.

**Q.** How did the inhibition turn out when `Cc1cc(C(=O)O)c(CSCc2cc(C(=O)O)oc2C)o1` was run?
**A.** Its inhibition is 2.24%.

**Q.** Which inhibition does the source give for `COc1cccc(C2C3=C(Nc4[nH]n(-c5ccccc5)c(=O)c42)c2ccccc2C3=O)c1` (configuration not stated) here?
**A.** Its inhibition is -1.89%.

**Q.** For `COc1ccc(-c2c(-c3ccc(OCC(=O)NN)cc3O)n[nH]c2C(F)(F)F)cc1`, which inhibition is on record?
**A.** Its inhibition is 13.2% (active).

**Q.** Which inhibition does the source give for `Cc1ccccc1NC(=O)C(C)n1c2ccccc2c2nc(=O)cc(C)n21` (configuration not stated) here?
**A.** Its inhibition is -3.29%.

**Q.** With `Clc1ccc(CSc2nnc(Cn3cnc4ccccc43)o2)cc1` as the molecule, how does the inhibition read?
**A.** Its inhibition is 15% (active).

**Q.** With `O=C(CCC(=O)OC(C(=O)c1ccccc1)c1ccccc1)Nc1ccccc1` (configuration not stated) as the molecule, how does the inhibition read?
**A.** The inhibition was -0.93%.

**Q.** How did the inhibition turn out when `Cc1ccc(-n2nc3c(c2NC(=O)c2ccc4c(c2)OCO4)CSC3)cc1` was run?
**A.** The inhibition was -1.67%.

**Q.** With `O=C1CCCC2=C1C1c3ccccc3C(=O)N1c1ccc(C(=O)c3ccccc3)cc1N2` (configuration not stated) as the molecule, how does the inhibition read?
**A.** The inhibition was 0.1%.

**Q.** For `Cc1nnc(Sc2cc(NCCO)c([N+](=O)[O-])c3nonc23)s1`, which inhibition is on record?
**A.** Its inhibition is 1.7%.

**Q.** How did the inhibition turn out when `O=C1C2C(c3ccccc3)=NN(c3ccccc3)C2C(=O)N1c1ccccc1` (configuration not stated) was run?
**A.** Its inhibition is 0.94%.

**Q.** For `O=C(NNS(=O)(=O)c1cc(Cl)cc(Cl)c1)c1sccc1-n1cccc1`, which inhibition is on record?
**A.** The inhibition was 13.9% (active).

**Q.** How did the inhibition turn out when `Cc1ccc(N2NC(=O)/C(=C/c3ccc(-c4ccc(Cl)c(C(=O)O)c4)o3)C2=O)cc1` was run?
**A.** The inhibition was 7.4%.

**Q.** How did the inhibition turn out when `CCOC(=O)C1CCN(c2nc(N)c3c(N)nc(SCC(=O)O)cc3c2C#N)CC1` was run?
**A.** The inhibition was 14.2% (active).

**Q.** With `Cc1ccc(SC(C)c2nc(-c3cccnc3)no2)cc1` (configuration not stated) as the molecule, how does the inhibition read?
**A.** Its inhibition is -3.18%.

**Q.** With `CC1CCc2sc(C(=O)OCC(=O)NCc3ccccc3)cc2C1` (configuration not stated) as the molecule, how does the inhibition read?
**A.** Its inhibition is -4.45%.

**Q.** With `CN(C)c1cc(Nc2cccc(O)c2)c([N+](=O)[O-])c2nonc12` as the molecule, how does the inhibition read?
**A.** Its inhibition is -3.39%.

**Q.** Which inhibition does the source give for `O=C(c1ccc(C(F)(F)F)cc1)c1c[nH]c(C(=O)NCCCn2ccnc2)c1` here?
**A.** Its inhibition is -1.27%.

**Q.** `CCc1nnc(NC(=O)C2CCCN(S(=O)(=O)c3ccc(OC)cc3)C2)s1` (configuration not stated) was tested. Which inhibition did it give?
**A.** Its inhibition is -3.09%.

**Q.** How did the inhibition turn out when `CNS(=O)(=O)c1c(C)cc(C)c(N(C)S(=O)(=O)c2ccccc2)c1C` was run?
**A.** The inhibition was 4.09%.

**Q.** Which inhibition does the source give for `CC1CC(C)(C)NC(=S)N1CCCC(=O)Nc1ccc2c(c1)OCCO2` (configuration not stated) here?
**A.** Its inhibition is -3.18%.

**Q.** For `CCCCn1c(CNC(=O)C23CC4CC(CC(C4)C2)C3)nnc1SC(C)CC` (configuration not stated), which inhibition is on record?
**A.** Its inhibition is -3.15%.

**Q.** With `Cc1cc(C)nc(Sc2ccc(/C=C(\C#N)C(=O)Nc3ccccc3)o2)n1` as the molecule, how does the inhibition read?
**A.** Its inhibition is -0.9%.

**Q.** With `CC(C)C(=O)N1CCN(c2ccc(NC(=O)c3cccs3)cc2)CC1` as the molecule, how does the inhibition read?
**A.** Its inhibition is -0.11%.

**Q.** `CCOC(=O)/C(=N/Nc1ccccc1OC)N1CCCc2ccccc21` was tested. Which inhibition did it give?
**A.** The inhibition was 3.21%.

**Q.** For `CCC(=O)N/C(=N/c1nc(C)cc(C)n1)Nc1ccc(OC)cc1`, which inhibition is on record?
**A.** Its inhibition is 7.87%.

**Q.** How did the inhibition turn out when `N#CCC(=O)N/N=C/c1cccc(Oc2ccccc2)c1` was run?
**A.** The inhibition was 5.36%.

**Q.** For `CNC(=O)c1nnsc1S(=O)(=O)c1ccc(Cl)cc1`, which inhibition is on record?
**A.** Its inhibition is 11.5%.

**Q.** `CNC(=S)Nc1ccc(Nc2ccccc2)cc1` was tested. Which inhibition did it give?
**A.** Its inhibition is 1.36%.

**Q.** With `COC(=O)Cc1c(C)c2ccc(OCc3nn[nH]n3)c(C)c2oc1=O` as the molecule, how does the inhibition read?
**A.** The inhibition was 0.72%.

**Q.** `O=c1c2c([nH]c3ccccc13)CCCCCC2` was tested. Which inhibition did it give?
**A.** Its inhibition is 13.9% (active).

**Q.** With `O=C1CCN(c2ncccc2[N+](=O)[O-])CC1` as the molecule, how does the inhibition read?
**A.** The inhibition was -2.93%.

**Q.** For `CC12CCC(C(=O)NCCc3ccccc3)(OC1=O)C2(C)C` (configuration not stated), which inhibition is on record?
**A.** The inhibition was 0.84%.

**Q.** How did the inhibition turn out when `COC(=O)N/N=C/c1c(C)nn(-c2cccc(Cl)c2)c1Cl` was run?
**A.** Its inhibition is -2.28%.

**Q.** `Cn1c(=O)c2c(SCC(=O)NCCc3ccccc3)nc(C3CC3)nc2n(C)c1=O` was tested. Which inhibition did it give?
**A.** Its inhibition is 1.2%.

**Q.** `Cc1nn(CC(=O)Nc2sc3c(c2C#N)CCC(C(C)(C)C)C3)c(C)c1[N+](=O)[O-]` (configuration not stated) was tested. Which inhibition did it give?
**A.** Its inhibition is 14.3% (active).

**Q.** Which inhibition does the source give for `O=C(NCc1n[nH]c(=S)n1-c1ccc(F)cc1)c1ccco1` here?
**A.** The inhibition was 3.33%.

**Q.** `CCO[C@@H]1OC(C(=O)Nc2ccccc2)=C[C@H](c2ccc(Br)cc2)[C@H]1CCCO` was tested. Which inhibition did it give?
**A.** Its inhibition is 1.98%.

**Q.** How did the inhibition turn out when `CCn1c(SCC(=O)N/N=C/C=C/c2ccco2)nc2ccccc21` was run?
**A.** Its inhibition is -1.16%.

**Q.** How did the inhibition turn out when `COc1cccc(C2Nc3c(F)cc(Br)cc3C3C=CCC32)c1OC` (configuration not stated) was run?
**A.** The inhibition was 0.44%.

**Q.** With `Cc1ccc(-c2nnn(CC(=O)N(Cc3ccco3)C(C(=O)NC(C)(C)C)c3cccs3)n2)o1` (configuration not stated) as the molecule, how does the inhibition read?
**A.** The inhibition was 1.32%.

**Q.** `CCCCCCOC(=O)CCc1c(C)nc(N)[nH]c1=O` was tested. Which inhibition did it give?
**A.** Its inhibition is 1.43%.

**Q.** `O=C(Nc1ccccc1F)C1CCN(C(=O)Cc2ccccc2)CC1` was tested. Which inhibition did it give?
**A.** Its inhibition is 15% (active).

**Q.** Which inhibition does the source give for `O=C(O)c1cccc(NC(CNS(=O)(=O)c2ccc(Cl)cc2)c2ccccc2)c1` (configuration not stated) here?
**A.** The inhibition was 3.6%.

**Q.** For `CC12CCC(C(=O)NC(c3ccccc3)c3ccccc3)(OC1=O)C2(C)C` (configuration not stated), which inhibition is on record?
**A.** The inhibition was 13.4% (active).

**Q.** Which inhibition does the source give for `O=C(CSc1nnc(-c2cccs2)n1-c1ccccc1)NCc1ccc2c(c1)OCO2` here?
**A.** Its inhibition is 4.61%.

**Q.** How did the inhibition turn out when `O=[N+]([O-])c1cccc(/C=N/Nc2ccccn2)c1` was run?
**A.** The inhibition was 0.69%.

**Q.** With `COc1ccc(NC(=O)/C(Cl)=C(/Cl)S(=O)Cc2ccc(C)cc2)cn1` (configuration not stated) as the molecule, how does the inhibition read?
**A.** Its inhibition is 7.38%.

**Q.** For `COc1cc(C(=O)N2CCCC(c3nc(-c4cccs4)no3)C2)cc(OC)c1OC` (configuration not stated), which inhibition is on record?
**A.** The inhibition was 2.49%.

**Q.** With `CCC(C)N(CCNC(=O)CC1Oc2ccc(C)cc2NC1=O)C1CCCCC1` (configuration not stated) as the molecule, how does the inhibition read?
**A.** Its inhibition is 4.05%.

**Q.** Which inhibition does the source give for `Cc1ccc(NC(=O)CCC(=O)OC(C(=O)c2ccc(C)c(C)c2)c2ccccc2)c(C)c1` (configuration not stated) here?
**A.** Its inhibition is 1.52%.

**Q.** For `Nn1c(Cc2ccc(F)cc2)n[nH]c1=S`, which inhibition is on record?
**A.** The inhibition was -2.75%.

**Q.** `COc1ccc2nc3sc(C(=O)NCCCN4CCc5ccccc5C4)cc3cc2c1` was tested. Which inhibition did it give?
**A.** The inhibition was 5.05%.

**Q.** With `S=c1[nH]nc(COc2ccc3ccccc3c2)o1` as the molecule, how does the inhibition read?
**A.** Its inhibition is 3.96%.

**Q.** How did the inhibition turn out when `CCN(CC)C(=O)CSc1nc2ccccc2c(=O)n1CC1CCCCC1` was run?
**A.** Its inhibition is 13.3% (active).
